HT1080 IDH1KD tx: HT-1080 IDH1 knockdown cell toxicity (counter line); Potency, µM (titrated, usually from 46.1 µM), inactives show at the top dose activity, negative = toxicity, most hits filed as cytotoxic; HT-1080 IDH1 knockdown viability, ATP luminescence, 48 h; 360,000 compounds, 2% hits;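 also: potency is read from the fitted curve at half-maximal effect; 0% = DMSO wells and -100% = cell-free medium wells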
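CellTiter-Glo luminescence after 48 h compound exposure at 37 degrees C of IDH1-knockdown HT-1080 cells in 5% FBS RPMI. %Activity scaled between DMSO wells and cell-free media wells, with curves fitted and assigned curve classes.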
TDP1 cell CPT: DT40-hTDP1 cell growth loss with CPT; chicken DT40 Tdp1-/-;hTDP1 cells + 20 nM CPT, ATP luminescence, 48 h; Potency, µM (titrated, usually from 46.2 µM), inactives show at the highest dose activity change, negative = growth inhibition, actives largely listed as inhibitors; 420,000 compounds, 12% hits; AID 686979; also: potency is read from the fitted curve at half-maximal effect; nearly all actives have a fitted effect of over 55% in size
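Cell growth measured by CellTiter-Glo luminescence after a minimum 48 h, 37 C compound exposure with 20 nM CPT in Tdp1-knockout DT40 cells stably expressing hTDP1, seeded 400/well; qHTS titration format.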
HT1080NT lethal: kills 2HG-producing HT-1080-NT fibrosarcoma cells | 360,000 compounds, 1.6% hits | Potency, µM (series often up to 46.1 µM), for inactives: at the top dose activity, negative = less viability, hits mostly cytotoxic | HT-1080-NT fibrosarcoma viability, CellTiter-Glo ATP luminescence, 48 h;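 also: NT is the 2HG producing partner of a matched IDH1 knockdown line; potency is read from the fitted curve at half-maximal effect; 0% = DMSO-treated cells and -100% = media-only wells without cells; nearly all actives have a fitted effect of over 55% in size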
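Compounds were tested in concentration-response format on HT-1080-NT cells for 48 hours at 37 degrees C. Cell viability came from CellTiter-Glo luminescence; curves were classified by r2, response magnitude and activity.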
ELG1 DNA repair: inhibitors of ELG1-dependent DNA repair in HEK293T cells; AID 504467; Potency, µM (titrated, usually from 46.1 µM), for the others: at the highest dose activity change, negative = inhibition, actives largely listed as inhibitors; 330,000 compounds, 2.3% hits; HEK293T ELG1-luciferase reporter, luminescence, 16 h; DNA damage induced by 5-fluorouridine; also: potency is read from the fitted curve at half-maximal effect; nearly all actives have a fitted effect of over 55% in size
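5-Fluorouridine DNA damage + compound/DMSO, 2,000 cells/well, 16 h, 37 °C/5% CO2. ONE-Glo, 30 min RT, luminescence. Readout = decrease in reporter signal.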
IL1B secr inh: blocks inflammasome-driven IL-1 beta release; THP-1 LPS/ATP IL-1B secretion, AlphaLISA, 16 h; hits give low values; activity change, % at 57.5 µM; 360,000 compounds, 4.7% hits; in the data active = activity change below about -50%; inconclusive = mostly about -30% to -49%
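THP-1 cells pretreated 1 hr with compounds (up to 57.5 uM final), then stimulated with LPS (250 ng/mL final) plus ATP (1.25 mM final); secreted IL-1B measured by AlphaLISA after 16 hr, decreased signal indicating inhibition.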
TDP1 cell noCPT: qHTS for Inhibitors of human tyrosyl-DNA phosphodiesterase 1 (TDP1): qHTS in cells in absence of CPT; 420,000 compounds, 15% hits; Potency, µM (series often up to 46.2 µM), for the others: at the highest dose activity change, negative = growth inhibition, hits mostly inhibitors; DT40 Tdp1-/- hTDP1 cells, no CPT, ATP luminescence, 48 h; also: potency is read from the fitted curve at half-maximal effect; nearly all actives have a fitted effect of over 55% in size
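Readout: luminescence from CellTiter-Glo after 30 min in the dark at RT. Cells: DT40 Tdp1-/- with stable hTDP1, 400/well. Exposure: compounds alone, ≥48 hr, 37 °C.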
* = called active by the depositor; u = inconclusive; x = not tested or not shown. Rows were chosen to be rich in hits. Some 19% of all compounds tested hit in one or more screens of this group. Unless noted, calls follow the shape of the dose curve; as a rule, active = well fitted curve in the direction sought with a large enough effect; inconclusive = small, poorly fitted or top-dose-only effect, or another doubt; inactive = no such curve, though single readings can be large; an effect the other way counts as inactive or inconclusive. Unless noted, % is scaled to controls: 0 for no effect and ±100 for the full control effect.

SMILES	HT1080 IDH1KD tx	TDP1 cell CPT	HT1080NT lethal	ELG1 DNA repair	IL1B secr inh	TDP1 cell noCPT
Cc1noc(C)c1CSCC(=O)N(C)CC(=O)Nc1ccccc1Cl	7%	-7%	-4%	12%	-3	-8%
O=C(NCC1CCCO1)c1ccc2c(c1)N(Cc1ccccc1)C(=O)CS2=O (configuration not stated)	3%	15µM*	0%	u	-8	u
COCCCNC(=O)CSc1nc2cc3c(cc2c(=O)n1CCCC(=O)NCc1ccc2c(c1)OCO2)OCO3	x	-4%	x	x	x	-15%
CN(CCC#N)C(=O)CC(Cc1ccccc1)C1CCOC(C)(C)C1 (configuration not stated)	11%	5%	4%	u	0	19%
Cn1c(=O)n(CCc2ccccc2)c(=O)c2c1nc1n2CCCN1CCc1ccccc1	29µM*	12µM*	23µM*	23µM*	u	7.3µM*
NC(=O)c1ccccc1NC(=O)Nc1cccc2ccccc12	-5%	1.6µM*	-14%	u	-11	4.6µM*
CC(C)C(=O)Nc1c(-c2cccc(Cl)c2)c(=O)c2ccccc2n1C	-1%	18µM*	0%	2%	8	23µM*
CC(C)(C)NC(=O)c1oc2ccccc2c1COc1ccccc1	-2%	u	7%	8%	12	13µM*
Cc1cccc(C(=O)Nc2ccc(N3CCC(CCN4CCOCC4)CC3)c(C(=O)O)c2)c1	x	1%	x	x	x	-13%
CCOC(=O)[C@H]1[C@H]2COc3ccc(Cl)cc3[C@@H]2N2C(=O)c3ccc(F)cc3NC(=O)[C@@]12C	-11%	u	-1%	-1%	u	u
CCN(C(=O)CN1CCCCC1C)c1c(N)n(Cc2ccccc2)c(=O)[nH]c1=O (configuration not stated)	4%	7%	7%	23%	1	0%
Cc1cccc(NC(=O)/C(C#N)=C/c2ccc(C)o2)c1	x	-21%	x	x	x	-24%
CCN(CC)S(=O)(=O)c1ccc(OC)c(NC(=O)C(C)Oc2ccc3c(C)cc(=O)oc3c2)c1 (configuration not stated)	-17%	u	-9%	21µM*	3	18µM*
COc1ccc(Cl)cc1S(=O)(=O)Nc1ccc2c(c1)n(C)c(=O)n2C	u	15µM*	u	u	25	u
CCO/C(C)=N/n1c2nc3ccccc3nc2c2c(=O)n(Cc3ccccc3Cl)c(C)nc21	6%	u	24%	-6%	u	26µM*
CCC(=O)N(CCCN(C)C)c1nc(-c2cc(OC)ccc2OC)cs1	-13%	-18%	-15%	5%	u	-8%
COc1cc2nc(N(CCCN(C)C)C(=O)c3ccc(S(=O)(=O)N4CCc5ccccc54)cc3)sc2cc1OC	u	u	u	u	-101*	16µM*
CCn1c(O)c(/C=C2\C=Nc3ccccc32)sc1=Nc1ccccc1	3%	10µM*	5%	u	8	12µM*
Nc1c(C(=O)NCc2ccc(F)cc2)c2nc3ccccc3nc2n1CCCN1CCOCC1	u	u	u	u	-10	18µM*
COc1cc([N+](=O)[O-])cc(/C=N\NC(=O)C2COc3ccccc3O2)c1O (configuration not stated)	18µM*	u	u	-20%	122	u
COc1ccccc1-c1ccc2ncnc(N3CCN(C)CC3)c2c1	x	9.2µM*	x	x	x	7.3µM*
CCc1ccc(CN2CCC(C(=O)Nc3cccc(-c4nnc(C)s4)c3)CC2)o1	-12%	u	-1%	u	-1	-9%
O=C(O)c1ccc2c(c1)N(Cc1ccccc1)C(=O)c1ccccc1S2	-1%	11%	0%	-2%	25	12%
O=C(CSc1nnc(-c2ccncc2)o1)Oc1ccccc1	21%	-1%	17%	2%	5	-9%
CCOc1ccccc1NC(=O)CSc1nccn1-c1cccc(C)c1	x	21µM*	x	x	x	18µM*
SMILES	HT1080 IDH1KD tx	TDP1 cell CPT	HT1080NT lethal	ELG1 DNA repair	IL1B secr inh	TDP1 cell noCPT
CNC(=O)c1cc(S(=O)(=O)NCc2ccncc2)ccc1OC	-1%	-26%	-3%	-13%	-16	-27%
C=C1[C@@H](O)[C@H](Cc2ccccc2)N(Cc2ccccc2Br)S1(=O)=O	23µM*	21µM*	u	x	-102*	18µM*
Cc1noc(/C=C/c2cccs2)c1S(=O)(=O)N1CCC(C(=O)NCCCN2CCCC(C)C2)CC1 (configuration not stated)	-25%	u	-3%	13%	-51*	u
O=C1CN(C(=O)Cc2ccc(F)cc2)C(c2ccccc2)c2cc(Cl)ccc2N1 (configuration not stated)	x	15µM*	x	x	x	18µM*
CC(CCc1ccccc1)NC(=O)Cn1cccc1C(=O)c1ccccc1 (configuration not stated)	20%	-28%	-2%	2%	18	-3%
N#Cc1ccc(OCC(=O)Nc2ccc(S(=O)(=O)N3CCOCC3)cc2)cc1	-4%	-3%	-19%	-2%	-4	-29%
COC(=O)C/C=N/N=C1/NC(=O)/C(=C/C(=O)O)S1	15%	-13%	-1%	2%	13	-7%
COc1cc2ccccc2cc1C(=O)Nc1cc(C)ccn1	-17%	u	-14%	u	-57*	u
CC(C)N(C)c1ncnc2c1ncn2[C@H]1CN(Cc2ccc(Cl)cc2)C[C@@H](CO)O1	8%	u	-18%	x	0	u
Cc1ccc(-n2nnc(-c3nc(-c4cccs4)no3)c2N)cc1C	x	-20%	x	x	x	-25%
CC(O)(c1cccc(F)c1)c1nc(-c2ccccc2)cs1 (configuration not stated)	u	21µM*	u	x	25	18µM*
Cc1cc(N2CCN(Cc3cn(C)nc3-c3cccc(Cl)c3)CC2)cc(C)n1	16µM*	5.2µM*	15µM*	u	-82*	5.8µM*
COC(=O)CN1C(C)=Nc2ccc(C)cc2C1c1ccccc1 (configuration not stated)	2%	2%	-4%	-4%	-53*	-24%

High-throughput results as filed in PubChem BioAssay.
